Source: PubChem BioAssay (NCI)
Compounds without any hit were thinned out: in the full panel of roughly 83,000, 20% have a hit.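 Cell lines were cultured in 96-well plates, exposed to a single compound concentration, and assessed for percent growth 48 hours later.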 Values without a mark were called inactive. Activity calls are given as the source filed them. How the source made its calls: active means growth percent below 10; inactive means the rest.

These molecules were tested on SK-MEL-2 melanoma (assay: NCI-60 one-dose screen, 48 h (100 = growth as untreated, 0 = no growth, -100 = all killed)). Details: 10 µM unless noted.

Compound	growth
COc1ccc(-c2nc(N=Nc3c(O)[nH]c4ccccc34)nc(N3CCOCC3)c2C#N)cc1	77.9%
COc1cc2nc(-c3ccc(C(F)(F)F)cc3)cc(OCCN3CCCC3)c2cc1OC	105%
NC(=S)N/N=C(/c1ccccc1)c1ccccc1N	103%
C=C(C)[C@@H]1CC[C@]2(C=O)CC[C@]3(C)[C@H](CC[C@@H]4[C@@]5(C)CCCNC(C)(C)[C@@H]5CC[C@]43C)[C@@H]12	89.5%
CCCNC(=O)Oc1ccc(/C(=C(\C)c2ccccc2)c2ccc(OCCN3CCCCC3)cc2)cc1	90.6%
CCOC(=O)Oc1c(OC)cc(C(=O)O[C@@H]2C[C@@H]3CN4CCc5c([nH]c6cc(OC)ccc56)[C@H]4C[C@@H]3[C@H](C(=O)OC)[C@H]2OC)cc1OC	105%
COc1ccc(OC)c(/C=C/[C@H]2O[C@@H](C)[C@H](O)[C@@H]2O)c1	91.2%
CCC(=O)c1ccc(O)c(OC)c1	103%
Clc1cc(Cl)cc(N2N=C(c3cccc(Nc4ccncc4)c3)CC2c2ccccc2)c1 (stereo not drawn)	97.1%
Fc1cc(C2=NNC(c3ccc[nH]3)C2)ccc1-n1ccc(C(F)(F)F)n1 (stereo not drawn)	102%
Clc1nc(Nc2ccccc2)nc(Nc2ccccc2)n1	106%
Cn1c(=O)c2[nH]c(CCCc3nc4c([nH]3)c(=O)n(C)c(=O)n4C)nc2n(C)c1=O	109%
C=C1C(=O)O[C@H]2[C@H]1CC/C(COC(=O)NCCc1c[nH]c3ccc(Cl)cc13)=C\CC[C@@]1(C)O[C@@H]21	-3.3% (active)
Cc1[nH]c(C(=O)Nc2ccccc2OCc2cccc(C(=O)NCCN)c2)c(Cl)c1Cl	107%
COc1cc2oc(-c3cccc(C(=O)Nc4ccc(Cl)cc4)c3)cc(=O)c2c(OC)c1OC	31.4%
O=C(Nc1nc2ccc(S(=O)(=O)Nc3ccc(C4(C(F)(F)F)CC4)cc3)cc2[nH]1)c1cnccn1	56.3%
CCCCCCCCCCN=C(N)N=C(N)N	75.8%
CC(C)NC(=O)N1C(=O)CCC1NNC(=O)c1ccc([N+](=O)[O-])cc1 (stereo not drawn)	93.1%
N#Cc1cc(-c2nc3ccccc3s2)c(=O)n(NS(=O)(=O)c2ccc(Cl)cc2)c1N	102%

Compound	growth
O=C1c2ccccc2-c2c1c1c(NCCCO)nc3ccccc3c1n2Cc1ccccc1	48.5%
COC(=O)N[C@H]1CCc2cc(OC)c(OC)c(OC)c2-c2ccc(SC)c(=O)cc21	12.5%
COc1nccnn1	-31.3% (active)
Cc1ccc(C(=O)Nc2ccccc2C(=O)N/N=C(\c2ccccc2)c2ccccn2)cc1	41.4%
CCCCN(CCCC)CCc1c(C)cc(C)c(CCN(CCCC)CCCC)c1O	1.41% (active)
Nc1cc(N)c2cccnc2c1O	98.2%
CN1CCCC1=Nc1ccccc1	114%
COc1ccc(CNC(=O)COc2ccc(/C=N/Nc3nc4ccccc4s3)cc2)cc1	63.9%
O=C1OC(=O)C2C1CC=CC2c1ccccc1 (stereo not drawn)	97.3%
COc1ccc(CC(C)=C(c2ccc(OCCN(C)C)cc2)c2ccc(OCCN(C)C)cc2)cc1	108%
O=C(N=Nc1c(O)[nH]c2ccc(F)cc12)c1cc2ccccc2[nH]1	91%
O=S(=O)(NCCNc1nccc(-c2c(-c3cccc(F)c3)nc3occn23)n1)c1cccc2ccccc12	58.3%
O=S(=O)(c1ccc(N/N=C\c2ccccc2)cc1)c1ccc(N/N=C/c2ccccc2)cc1	76.5%
CCOc1ccc(/C=N/Nc2cc(C)nc3ccc(Cl)cc23)cc1	91%
CC(C)Cc1ccc(C(C)C(=O)NCc2c[nH]c3ccc(Cl)cc23)cc1 (stereo not drawn)	92%
COc1ccccc1OCC(=O)N1CCCCCC1	114%
Nc1nc(SN=Nc2ccc(S(N)(=O)=O)cc2)c2[nH]cnc2n1	-3.49% (active)
COc1ccc(C2CC(n3nnnc3-c3ccccc3)=NN2)cc1 (stereo not drawn)	69.3%
CC(c1ccccc1)n1ccnc1CO (stereo not drawn)	111%
